N-glyco inh = N-linked glycosylation inhibition | AID 588692 | hit rate 0.23% among 360,000 | D54 ERlucT glycosylation luciferase reporter, 24 h; percent of 100 nM tunicamycin response | reporter increase, % at 12.5 µM;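 active = mean luciferase reporter signal, scaled so untreated is 0 and the glycosylation-blocking control 100, at or above a set limit in every replicate; inconclusive = mean reaches the limit but not every replicate does; inactive = mean below the limit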;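 note: luciferase carries N-glycosylation sites so blocking glycosylation raises the light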
Vif imaging = inhibitors of HIV Vif | hit rate 0.35% among 340,000 | HEK293T cells, Vif self-association by quenched fluorescence, imaging, 24 h | inhibition, % at 7.49 µM; in the data active = inhibition above about 50%, passing the limit was not always enough; inconclusive = no clear call, values can overlap the other calls; inactive = below about 31%
Wnt bcat act = Wnt/beta-catenin pathway activation; Wnt/beta-catenin reporter cell assay, activator, plate reader; activation, % at 9.35 µM; hit rate 1.2% among 300,000; in the data active = activation above about 30%, passing the limit was not always enough; inconclusive = no clear call, values can overlap the other calls
esBAF inh = blocks esBAF chromatin remodeling in mouse ES cells | Bmi1-luciferase knock-in reporter, 24 h; 100% = twice the neutral-well signal | reporter increase, % at 12.5 µM | hit rate 2% among 350,000; in the data active = activation above about 40%; inconclusive = no clear call, values can overlap the other calls;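 note: a rise in the Bmi1 reporter signal indicates esBAF inhibition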
MITF act = MITF TRPM1 promoter activation in melanoma cells; SK-MEL-5 TRPM1-promoter luciferase, 24 h; % of positive control, neutral wells = 0; activation, % at 12.5 µM; hit rate 0.75% among 300,000; AID 588334;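 active = mean activation of at least 80% with every replicate also reaching 80%; inconclusive = mean reaches 80% but some replicate falls short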
PvdQ acylase = P. aeruginosa PvdQ acylase inhibition; purified PvdQ acylase, fluorescence plate reader; inhibition, % at 10 µM; hit rate 0.063% among 340,000; in the data active = inhibition above about 30%, passing the limit was not always enough; inconclusive = no clear call, values can overlap the other calls
Ring1 derepress = de-represses Ring1 in mouse ESCs, confirming esBAF inhibition. shares compounds with esBAF inh. mouse ESC E14, Ring1 mRNA RT-qPCR fold change. fold change at 33 µM. 550 tested, under 10 active. AID 743176;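 active = Ring1 gene expression raised more than 2-fold over untreated cells in both replicates at either tested dose; inconclusive = only one replicate above 2-fold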;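 note: Ring1 transcript normalised to actin housekeeping signal by TaqMan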
esBAF Fgf4 qPCR = represses Fgf4 in mouse ESCs, confirming esBAF inhibition. Fgf4 expression fold change at 33 µM. mouse ESC E14, Fgf4 mRNA qPCR fold change; hits give low values. hit rate 4% among 550. shares compounds with esBAF inh;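 active = Fgf4 expression under 0.8 fold of control in both repeat measurements at one or both tested doses; inconclusive = under 0.8 fold in just a single repeat measurement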;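 note: Fgf4 transcript normalised to actin in duplex TaqMan qPCR; cells exposed to compound for 24 h before lysis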
esBAF Bmi1 qPCR = confirmation of esBAF inhibitors: Bmi1 de-repression in mouse ESCs; shares compounds with esBAF inh; mouse ESE14 ES cells, Bmi1 mRNA qPCR fold; hits give high values; fold change at 33 µM; 550 tested, under 10 active;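 active = Bmi1 expression fold change above 6 at either tested concentration, seen in replicate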;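 note: higher fold means more Bmi1 de-repression and stronger esBAF inhibition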
A549 tox SP = kills or reduces viability of A549 cells. shares compounds with esBAF inh. A549 cytotoxicity, plate reader. cell viability change % (negative = cytotoxic), % at 25 µM, hits read low. 550 tested, under 10 active; call rule not given here
HepG2 tox SP = HepG2 cell cytotoxicity at single point. plate reader; hits give low values. AID 743189. hit rate 4% among 550. activity change, negative = inhibition, % at 25 µM. shares compounds with esBAF inh; in the data active = activity change below about -50%
HEK293 cytotox SP = HEK293 cell cytotoxicity at single point; shares compounds with esBAF inh; plate reader; activity change, negative = inhibition, % at 25 µM, hits read low; hit rate 3% among 550; AID 743190; in the data active = activity change below about -38%, passing the limit was not always enough
Large screens that a line does not name were inactive (follow-up assays come after a bar, where shown). Only some compounds are listed: those with a hit (about 2.9% of all), similar ones and a draw of the others.

Cc1cccc(NC(=O)C2C3CCCCC32)c1 (stereo not given)	esBAF inh 67 | Ring1 derepress inactive | esBAF Fgf4 qPCR inactive | esBAF Bmi1 qPCR inactive | A549 tox SP inactive | HepG2 tox SP inactive | HEK293 cytotox SP inactive
C[C@H]1CN([C@@H](C)CO)C(=O)c2cc(C#CC3CC3)cnc2O[C@H]1CN(C)Cc1ccccn1	none (no result: N-glyco inh, Vif imaging, Wnt bcat act, MITF act, PvdQ acylase)
Cn1c(/N=C(\N)c2ccccc2)nc2ccccc21	esBAF inh 83 (no result: Vif imaging, MITF act, PvdQ acylase) | Ring1 derepress inactive | esBAF Fgf4 qPCR inactive | esBAF Bmi1 qPCR inactive | A549 tox SP inactive | HepG2 tox SP inactive | HEK293 cytotox SP inactive
Cc1ccc(-n2ncc3c(NCc4ccccc4)ncnc32)cc1	none (no result: Wnt bcat act)
COc1ccc(S(=O)(=O)Nc2cccc3c2O[C@@H](CN(C)Cc2ccc(C(F)(F)F)cc2)[C@H](C)CN([C@@H](C)CO)C3=O)cc1	none (no result: N-glyco inh, Vif imaging, Wnt bcat act, MITF act, PvdQ acylase)
C/C(=N\OC(=O)c1ccc(Cl)cc1)c1sc(-c2ccccc2)nc1C	none (no result: Wnt bcat act, esBAF inh)
CS(=O)(=O)N1[C@H](CO)[C@@H](c2ccc(C#Cc3cccc(F)c3)cc2)[C@@H]1C#N	none (no result: N-glyco inh, Vif imaging, Wnt bcat act, MITF act, PvdQ acylase)
C(=N\N1CCN(c2ccccc2)CC1)/c1ccccc1	esBAF inh 63, MITF act 91 | Ring1 derepress inactive | esBAF Fgf4 qPCR inactive | esBAF Bmi1 qPCR inactive | A549 tox SP inactive | HepG2 tox SP inactive | HEK293 cytotox SP inactive
CCCN1C(=O)C(O)(c2c(C)[nH]c3ccccc23)c2ccccc21 (stereo not given)	none (no result: MITF act)
CC(=O)N(/N=C1\Sc2ccccc2C1=O)c1ccccc1	esBAF inh 81.1 (no result: Wnt bcat act, MITF act) | Ring1 derepress inactive | esBAF Bmi1 qPCR inactive | A549 tox SP inactive | HepG2 tox SP inactive | HEK293 cytotox SP inactive
CCCCn1cnc2cc(NCc3ccncc3)ccc21	none (no result: Wnt bcat act)
CCCS(=O)(=O)N1CCC(C(=O)NC2CCC(C)CC2)CC1 (stereo not given)	esBAF inh 56 (no result: Wnt bcat act) | Ring1 derepress inactive | esBAF Fgf4 qPCR inactive | esBAF Bmi1 qPCR inactive | A549 tox SP inactive | HepG2 tox SP inactive | HEK293 cytotox SP inactive
Cc1ccc(NC(=O)C(=O)Nc2ccc(C)cn2)nc1	esBAF inh 57.3 | Ring1 derepress inactive | esBAF Fgf4 qPCR inactive | esBAF Bmi1 qPCR inactive | A549 tox SP inactive | HepG2 tox SP inactive | HEK293 cytotox SP inactive
C=CCNC(=O)/C(=C/c1cn(-c2ccccc2)nc1-c1cccc([N+](=O)[O-])c1)NC(=O)c1ccccc1	none (no result: Wnt bcat act, esBAF inh)
Brc1ccccc1-c1nnc(-c2cccnc2)o1	esBAF inh 66 (no result: MITF act) | Ring1 derepress inactive | esBAF Fgf4 qPCR inactive | esBAF Bmi1 qPCR inactive | A549 tox SP inactive | HepG2 tox SP inactive | HEK293 cytotox SP inactive
COc1ccc(-c2cn3c(C)c(C(=O)NC(C)(C)C)sc3n2)cc1	esBAF inh 72 (no result: MITF act) | Ring1 derepress inactive | esBAF Fgf4 qPCR inactive | esBAF Bmi1 qPCR inactive | A549 tox SP inactive | HepG2 tox SP inactive | HEK293 cytotox SP inactive
COc1ccccc1CN1CC(C(=O)NCc2ccc(C)c(F)c2)CCC1=O (stereo not given)	none
COc1ccc(C(=O)Nc2nnc(-c3ccc(F)cc3)s2)c(OC)c1	none
Cc1ccc(Cl)cc1-c1cc(C(=O)Nc2ccc(F)cc2)[nH]n1	esBAF inh 63 (no result: MITF act, PvdQ acylase) | Ring1 derepress inactive | esBAF Fgf4 qPCR inactive | esBAF Bmi1 qPCR inactive | A549 tox SP inactive | HepG2 tox SP inactive | HEK293 cytotox SP inactive
COc1ccccc1C(=O)Oc1ccccc1C(=O)Nc1ccccc1	esBAF inh 69 | Ring1 derepress inactive | esBAF Fgf4 qPCR inactive | esBAF Bmi1 qPCR inactive | A549 tox SP inactive | HepG2 tox SP inactive | HEK293 cytotox SP inactive
CCNC(=O)C[C@H]1CC[C@@H]2[C@@H](COc3ccc(NC(=O)Nc4cccc(C)c4)cc3C(=O)N2C)O1	none (no result: N-glyco inh, Vif imaging, Wnt bcat act, MITF act, PvdQ acylase)
O=C(NC1CCC1)C1CCC(=O)N(Cc2cccc(F)c2)C1 (stereo not given)	none
COc1ccc(Cl)c(-c2cc(C(=O)Nc3ccc(F)cc3)[nH]n2)c1	esBAF inh 69 (no result: MITF act, PvdQ acylase) | Ring1 derepress inactive | esBAF Fgf4 qPCR inactive | esBAF Bmi1 qPCR inactive | A549 tox SP inactive | HepG2 tox SP inactive | HEK293 cytotox SP inactive
O=C(CNC(=O)c1ccccc1F)Nc1ccc2c(c1)OCO2	esBAF inh 62.1 | Ring1 derepress inactive | esBAF Fgf4 qPCR inactive | esBAF Bmi1 qPCR inactive | A549 tox SP inactive | HepG2 tox SP inactive | HEK293 cytotox SP inactive
CCCc1nc2c3ccccc3ccn2c1Cc1ccc(C)cc1	esBAF inh 100.7 (no result: Vif imaging, MITF act, PvdQ acylase) | Ring1 derepress inactive | esBAF Fgf4 qPCR inactive | esBAF Bmi1 qPCR inactive | A549 tox SP inactive | HepG2 tox SP -56.2 | HEK293 cytotox SP inactive
CCOC(=O)Cn1cnc2c(nnn2-c2ccccc2)c1=O	none (no result: Wnt bcat act)
O=C(Nc1ccc2oc(-c3ccncc3)nc2c1)c1ccccc1F	none (no result: Wnt bcat act)
Cc1ccccc1-n1c(C)cc(/C=C(\C#N)C(=O)NCC2CCCO2)c1C (stereo not given)	none
COc1ccc(/C=C/C(=O)Oc2cccc(/C=N/NC(=O)Cc3ccc(Br)cc3)c2)cc1	esBAF inh 63 | Ring1 derepress inactive | esBAF Fgf4 qPCR inconclusive | esBAF Bmi1 qPCR inactive | A549 tox SP inactive | HepG2 tox SP inactive | HEK293 cytotox SP inactive
O=C(Nc1cccc2ccccc12)c1cnccn1	esBAF inh 63 (no result: Wnt bcat act) | Ring1 derepress inactive | esBAF Fgf4 qPCR inactive | esBAF Bmi1 qPCR inactive | A549 tox SP inactive | HepG2 tox SP inactive | HEK293 cytotox SP inactive
COc1ccc(-c2nnn(Cc3ccccc3)n2)cc1	esBAF inh 79.4 | Ring1 derepress inactive | esBAF Fgf4 qPCR inactive | esBAF Bmi1 qPCR inactive | A549 tox SP inactive | HepG2 tox SP inactive | HEK293 cytotox SP inactive
CO[C@@H]1CN(C)C(=O)c2cc(NC(=O)C3CC3)ccc2OC[C@H](C)N(CC2CCOCC2)C[C@H]1C	none (no result: N-glyco inh, Vif imaging, Wnt bcat act, MITF act, PvdQ acylase)
